Data as given in PubChem BioAssay (NCI).
This is part of a sample that, as a whole, favours compounds with a hit. Of some 83,000 tested, about 20% had one in any assay.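 For each line, cells grew in 96-well plates with the test compound present at a single concentration for 48 hours.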 Values without a mark were called inactive. Activity calls are given as the source filed them. The calls were made as follows: active = growth percent below 10; inactive = the rest.

What follows are compounds tested on MDA-MB-231 breast (assay: NCI-60 one-dose screen, 48 h (100 = growth as untreated, 0 = no growth, -100 = all killed)). Conditions: 10 µM unless noted.

How did the growth turn out when CCN1CCN(Cc2ccc(NC(=O)Nc3ccc(-n4ccc5c(NC(=O)c6ccccc6)nccc54)cc3)cc2C(F)(F)F)CC1 was run?
The growth was -39.3% (active).

For Nc1nc(N)c2cc(NCc3ccc(Cl)c(Cl)c3)ccc2n1, which growth is on record?
Its growth is -86.8% (active).

Which growth does the source give for O=c1oc2ccccc2cc1-c1cc(-c2ccc(-c3cc(-c4cc5ccccc5oc4=O)nc(-c4cc5ccccc5oc4=O)c3)cc2)cc(-c2cc3ccccc3oc2=O)n1 here?
The growth was 94.4%.

For C=C1C(=O)O[C@H]2[C@H]1CC/C(COC(=O)N[C@@H](Cc1c[nH]c3ccccc13)C(=O)OC)=C\CC[C@@]1(C)O[C@@H]21, which growth is on record?
The growth was 25.2%.

For COc1cc(OC)c(Cl)cc1N, which growth is on record?
Its growth is 94.8%.

COC(=O)c1ccc2c(c1)nc(-c1cc3ccccc3[nH]c1=O)n2-c1cc(C(C)(C)C)[nH]n1 was tested. Which growth did it give?
The growth was 68.4%.

How did the growth turn out when Fc1ccc(-c2nc(-c3ccc(-c4nc5ccc(F)cc5[nH]4)cc3)no2)cc1 was run?
The growth was 74.3%.

Which growth does the source give for CCCC(CCC)(C(N)=O)C(=O)O here?
Its growth is 116%.

CNC(=O)OC1C(O[C@H]2C[C@H]3[C@@H]4CC=C5C[C@@H](O)CC[C@]5(C)[C@H]4CC[C@]3(C)[C@H]2[C@H](C)C(=O)CCC(C)C)OCC(O)C1OC1OCC(O)C(O)C1OC(=O)c1ccc(OC)cc1 (stereo partly specified) was tested. Which growth did it give?
The growth was 32.5%.

With CC(=O)O[C@@H]1CC2C(C)(C)CCCC2(C)C2=C1C(=O)C(C(C)C)=CC2=O (stereo partly specified) as the compound, how does the growth read?
Its growth is -15% (active).

How did the growth turn out when CC(=O)Oc1c(Cl)c(Cl)c(Cl)c(Cl)c1Cl was run?
The growth was 86.3%.

For Oc1c(C(Nc2ccccc2Br)c2ccccc2)ccc2cccnc12 (stereo unspecified), which growth is on record?
Its growth is 37.7%.

O=C1C(Cl)=C(Nc2cccc3ccccc23)C(=O)c2ccccc21 was tested. Which growth did it give?
The growth was 57.5%.

With Nc1c(C(=O)Nc2ccccc2)sc2nc3c(cc12)C(=O)CCC3 as the compound, how does the growth read?
Its growth is 52.1%.

CCOCCNc1ccc(S(=O)(=O)c2ccc(N)cc2)cc1N was tested. Which growth did it give?
Its growth is 118%.

With CCCCSc1ncnc2c1ncn2C1CCCCO1 (stereo unspecified) as the compound, how does the growth read?
The growth was 110%.

Which growth does the source give for CCNCCCn1c2c(c3ccc(Cl)cc3c1=O)C(=O)c1cc(OC)cnc1-2 here?
Its growth is -72.6% (active).

How did the growth turn out when COc1ccc2nc3ccccc3c(NCc3ccc(C)cc3)c2c1 was run?
The growth was 33.6%.

Which growth does the source give for C=CCOC(=O)C1=C(C)NC2=C(C(=O)CCC2)C1c1ccc(F)cc1 (stereo unspecified) here?
The growth was 98%.

For O=C(O)C(CCc1ccccc1)NCc1ccccc1 (stereo unspecified), which growth is on record?
The growth was 91.4%.

For COc1ncnc2[nH]cc(CN3CCN(c4ccc(F)cc4)CC3)c12, which growth is on record?
The growth was 117%.

O=S(=O)(Cc1ccc(Cl)cc1Cl)c1ccc(Cl)cc1 was tested. Which growth did it give?
Its growth is 49.8%.

Which growth does the source give for COc1ccc(-c2nc3ccccc3n3cccc23)cc1 here?
The growth was 97.9%.

Each compound was assayed on RXF 393 renal in the same assay as above. Conditions: 10 µM unless noted.

Which growth does the source give for CCn1c(Cc2ccccc2Nc2c(Cl)cccc2Cl)nnc1SCC(=O)Nc1cccc(OC)c1 here?
The growth was 90%.

For COc1ccc2nc(C)cc(Sc3nc4ccccc4s3)c2c1, which growth is on record?
Its growth is -16.5% (active).

With COc1cnc2c(c1)C(=O)c1c-2n(CCCN2CCN(C)CC2)c(=O)c2cc(Cl)ccc12 as the compound, how does the growth read?
The growth was 46.9%.

With c1cn2cc(-c3ccc4ncn(C5CCCCC5)c4c3)nc(-c3ccc4c(c3)ncn4C3CCCCC3)c2n1 as the compound, how does the growth read?
The growth was -89.1% (active).

For CN1C(=O)N(C)C2C1NN=c1s/c(=C\c3ccc(C(F)(F)F)cc3)c(=O)n12 (stereo unspecified), which growth is on record?
The growth was -3.65% (active).

How did the growth turn out when CN1C(=O)N(C)C2C1NN=c1s/c(=C\c3ccsc3)c(=O)n12 (stereo unspecified) was run?
Its growth is 51.6%.

How did the growth turn out when C/C(=N\Nc1ccc([N+](=O)[O-])cn1)c1ccc(N)cc1 was run?
The growth was 132%.

Which growth does the source give for COc1ccccc1/C=N\Nc1ccc([N+](=O)[O-])cn1 here?
Its growth is 115%.

For CCCCCCCCCCCCCCCCCC(=O)[O][Sn]([CH2]CCC)([CH2]CCC)[CH2]CCC, which growth is on record?
Its growth is -98% (active).

With C[C@H](NC(=O)c1snnc1C1CC1)c1c(F)cccc1Cl as the compound, how does the growth read?
Its growth is -22.6% (active).

For CC(C)c1cccc(C#N)c1, which growth is on record?
The growth was 102%.

With CN1C(=O)N(C)C2C1NN=c1s/c(=C\c3ccc(Br)cc3)c(=O)n12 (stereo unspecified) as the compound, how does the growth read?
The growth was 9.08% (active).

With O=C1SCN(Cc2ccccc2)CN1Cc1ccccc1 as the compound, how does the growth read?
Its growth is 108%.

Which growth does the source give for C[N+](C)(C)CC(=O)N/N=C\c1ccco1 here?
Its growth is 118%.

How did the growth turn out when COc1cc(C2CC(c3ccc(Cl)cc3)=NN2C(C)=O)ccc1Oc1nc2c(c(=O)n(C)c(=O)n2C)n1C (stereo unspecified) was run?
The growth was 86.8%.

How did the growth turn out when CCN1CCN(Cc2ccc(NC(=O)Nc3ccc(-n4ccc5c(NC(=O)c6ccccc6)nccc54)cc3)cc2C(F)(F)F)CC1 was run?
The growth was -86.8% (active).

Which growth does the source give for Nc1nc(N)c2cc(NCc3ccc(Cl)c(Cl)c3)ccc2n1 here?
Its growth is -82.7% (active).

Which growth does the source give for O=c1oc2ccccc2cc1-c1cc(-c2ccc(-c3cc(-c4cc5ccccc5oc4=O)nc(-c4cc5ccccc5oc4=O)c3)cc2)cc(-c2cc3ccccc3oc2=O)n1 here?
The growth was 118%.

C=C1C(=O)O[C@H]2[C@H]1CC/C(COC(=O)N[C@@H](Cc1c[nH]c3ccccc13)C(=O)OC)=C\CC[C@@]1(C)O[C@@H]21 was tested. Which growth did it give?
The growth was -55.4% (active).

COc1cc(OC)c(Cl)cc1N was tested. Which growth did it give?
The growth was 110%.

How did the growth turn out when COC(=O)c1ccc2c(c1)nc(-c1cc3ccccc3[nH]c1=O)n2-c1cc(C(C)(C)C)[nH]n1 was run?
The growth was 89.9%.

With Fc1ccc(-c2nc(-c3ccc(-c4nc5ccc(F)cc5[nH]4)cc3)no2)cc1 as the compound, how does the growth read?
Its growth is 79.8%.

With CCCC(CCC)(C(N)=O)C(=O)O as the compound, how does the growth read?
The growth was 124%.

With CNC(=O)OC1C(O[C@H]2C[C@H]3[C@@H]4CC=C5C[C@@H](O)CC[C@]5(C)[C@H]4CC[C@]3(C)[C@H]2[C@H](C)C(=O)CCC(C)C)OCC(O)C1OC1OCC(O)C(O)C1OC(=O)c1ccc(OC)cc1 (stereo partly specified) as the compound, how does the growth read?
Its growth is -64.4% (active).

For CC(=O)O[C@@H]1CC2C(C)(C)CCCC2(C)C2=C1C(=O)C(C(C)C)=CC2=O (stereo partly specified), which growth is on record?
Its growth is -57.8% (active).

Which growth does the source give for CC(=O)Oc1c(Cl)c(Cl)c(Cl)c(Cl)c1Cl here?
Its growth is 116%.

For Oc1c(C(Nc2ccccc2Br)c2ccccc2)ccc2cccnc12 (stereo unspecified), which growth is on record?
Its growth is 37.6%.

With O=C1C(Cl)=C(Nc2cccc3ccccc23)C(=O)c2ccccc21 as the compound, how does the growth read?
The growth was 120%.

For Nc1c(C(=O)Nc2ccccc2)sc2nc3c(cc12)C(=O)CCC3, which growth is on record?
Its growth is -9.9% (active).

How did the growth turn out when CCOCCNc1ccc(S(=O)(=O)c2ccc(N)cc2)cc1N was run?
The growth was 130%.

With CCCCSc1ncnc2c1ncn2C1CCCCO1 (stereo unspecified) as the compound, how does the growth read?
Its growth is 120%.

Which growth does the source give for CCNCCCn1c2c(c3ccc(Cl)cc3c1=O)C(=O)c1cc(OC)cnc1-2 here?
The growth was 8.86% (active).

For COc1ccc2nc3ccccc3c(NCc3ccc(C)cc3)c2c1, which growth is on record?
The growth was 6.17% (active).

With C=CCOC(=O)C1=C(C)NC2=C(C(=O)CCC2)C1c1ccc(F)cc1 (stereo unspecified) as the compound, how does the growth read?
Its growth is 111%.

How did the growth turn out when O=C(O)C(CCc1ccccc1)NCc1ccccc1 (stereo unspecified) was run?
The growth was 128%.

COc1ncnc2[nH]cc(CN3CCN(c4ccc(F)cc4)CC3)c12 was tested. Which growth did it give?
The growth was 111%.

How did the growth turn out when O=S(=O)(Cc1ccc(Cl)cc1Cl)c1ccc(Cl)cc1 was run?
Its growth is -15.6% (active).

COc1ccc(-c2nc3ccccc3n3cccc23)cc1 was tested. Which growth did it give?
The growth was 135%.
